# PubChem BioAssay AID1628 (Sanford-Burnham Center for Chemical Genomics, 2009)
# About 930 (0.49%) of roughly 190,000 compounds were called active. This is one part of the list. Measured potencies and affinities stand elsewhere. Values without a mark were called inactive.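 How the source made its calls: active means z-score of insulin promoter reporter brightness in nuclei below -3 at 5 µM, with at least 500 cells counted; inconclusive means wells with under 500 cells, flagged as toxic or sparse; inactive means the rest.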
# Experiment: decrease of insulin promoter-GFP reporter – imaging, high-content screening, mouse beta cells (AID 1628)
# Conditions: MIN6 insulin promoter GFP reporter, at 5 µM, active compounds read low
row,Compound,z-score
1,Cc1cc(Nc2nn(C)c(N)c2C#N)ccc1F,6.01
2,CCC(c1nnnn1C1CCCC1)N(Cc1cccs1)Cc1cc2cc(C)ccc2[nH]c1=O (centres undefined),-3.35 (active)
3,Cc1cccc(NC(=O)/C=C/c2ccc([N+](=O)[O-])s2)c1,9.92
4,Cc1ccccc1NC(=O)/C(=C\c1cccs1)NC(=O)c1ccco1,-5.39 (active)
5,CC(=O)Nc1sc(/C(C#N)=C/c2ccc(Cl)c(Cl)c2)nc1-c1ccc(C)cc1,17.4
6,O=C1C2C3C=CC(C3)C2C(=O)N1CCC(=O)N1CCc2ccccc21 (centres undefined),0.52
7,COc1ccc(-c2nn(-c3ccccc3)cc2/C=C(\C#N)S(=O)(=O)c2ccccc2)cc1OC,-4.08 (active)
8,O=C(CSc1ccc2nnc(CCNC(=O)c3ccccc3)n2n1)Nc1ccccc1,2.32
9,CCCCNC(=O)CSc1cc(=O)n(C)c2ccccc12,-4.57 (active)
10,CCNC(=S)N/N=C/c1ccc(-c2ccccc2)o1,-3.35 (active)
11,CCCCC(=O)Nc1ccc2c(c1)nc1n2CCSC1,3.16
12,CCc1cccc2cc3c(N)c(C(=O)Nc4ccc(S(=O)(=O)N5CCCC5)cc4)sc3nc12,8.59
13,c1ccc2nc(-c3ccc4c(c3)OCO4)ccc2c1,-0.48
14,COc1ccc(S(=O)(=O)N2CCN(c3ccc4nnc(-c5ccc(F)cc5)n4n3)CC2)cc1,-4.36 (active)
15,O=C1C2C3C=CC(C3)C2C(=O)N1CCc1ccccc1 (centres undefined),3.33
16,COc1ccc(NC(=O)C/C(C)=N/NC(=O)C(=O)Nc2cccc(Cl)c2C)c(OC)c1,0.92
17,S=c1[nH]nc(-c2ccccc2)n1CC1CCCO1 (centres undefined),3.06
18,CCOc1cc2[nH]c(=O)n(Cc3ccc(C(=O)NCCOC)cc3)c(=O)c2cc1OCC,1.15
19,CCCOc1ccc(-c2nn(-c3ccccc3)cc2/C=C2\SC(=S)N(C3CCS(=O)(=O)C3)C2=O)cc1 (centres undefined),4.83
20,Cc1cc(C(=O)NCC(=O)OCC(=O)N2CCCCCC2)ccc1[N+](=O)[O-],-3.78 (active)
21,c1ccc(-c2nnc3sc(CN4CCc5ccccc54)cn23)cc1,-0.03
22,OC(CN1CCCCC1)CN(c1ccccc1)c1ccccc1 (centres undefined),-4.02 (active)
23,C=CCn1c(-c2csc(-c3ccc(OC)c(OC)c3)n2)n[nH]c1=S,-3.05 (active)
24,C=CCSc1nnc(NC(=O)c2cccc(S(=O)(=O)N3CCOCC3)c2)s1,3.22
25,CN(C)C(=O)CSc1nnc(-c2cnccn2)n1C,0.77

row,Compound,z-score
1,O=C(c1ccc2c(c1)OCO2)N1CCCC(c2ccccc2)C1 (centres undefined),-3.99 (active)
2,CCCCn1c(=O)[nH]c2nc3cc(N)ccc3nc2c1=O,4.83
3,CCCCn1c(SCc2ncc(-c3ccccc3)o2)nc2cc(S(N)(=O)=O)ccc21,-5.03 (active)
4,Cc1ccc2nc(NCCC(=O)O)nc(-c3ccccc3)c2c1,4.16
5,CCCCN(CC)CCNC(=O)c1cc2c(C)nc3ccccc3c2o1,0.65
6,O=C(CSc1nc2ccc(Cl)cc2o1)NCc1ccc2c(c1)OCO2,3.95
7,O=C(Nc1nnc(-c2ccc(Cl)s2)o1)C1CC1,2.8
8,Cc1cc(C)n(-c2ccc(C(=O)OCC(=O)N(CC(C)C)C3CCS(=O)(=O)C3)cc2)n1 (centres undefined),3.33
9,COc1ccc(CN2CCN(c3ccccn3)CC2)cc1OCc1ccccc1,-8.87 (active)
10,CCN(CC)CCCNc1nc2cc(OC)c(OC)cc2c2nc(-c3cccnc3)nn12,-3.38 (active)
11,CCC(C(=O)OCC(=O)Nc1cccc(S(=O)(=O)NC2=NCCCCC2)c1)c1ccccc1 (centres undefined),3.98
12,CCCCNC(=O)C1CC(=O)N(C2CCCCC2)C1 (centres undefined),3.02
13,CN(CCC#N)C(=O)COC(=O)c1ccc(Cl)c(S(N)(=O)=O)c1,-5.92 (active)
14,O=C(CNC(=O)c1cccc(F)c1)N/N=C/c1cc(Br)ccc1OC(=O)/C=C/c1ccco1,-8.62 (active)
15,Cc1ccc(-c2cn3nc(-c4ccccc4)c(-c4ccccc4)nc3n2)cc1,8.16
16,Cn1ccnc1Sc1nc(Nc2cccc(Cl)c2)nc(N2CCOCC2)n1,-0.82
17,N#Cc1c(NC(=S)NC(=O)c2ccccc2)sc2c1CCN(CCc1ccccc1)C2,5.28
18,CCc1c(C(=O)NC2CCCCC2)[nH]c(C)c1C(C)=O,3.85
19,CC(C)(O)C(O)COc1c2ccoc2cc2oc(=O)ccc12 (centres undefined),-0.51
20,Nc1ccc(-c2nc3nc(N)nc(N)c3nc2-c2ccc(N)cc2)cc1,4.9
21,Cc1c(C(=O)O)cccc1-c1ccc(/C=C2/NC(=O)N(c3ccccc3)C2=O)o1,3.88
22,CN1c2ccccc2N(C)C1c1c(O)ccc2ccccc12,1
23,O=C(Nc1ccc(N2CCN(C(=O)c3ccccc3)CC2)c(Cl)c1)c1ccc(Br)o1,-3.01 (active)
24,CC(NC(=O)/C(C#N)=C1\N=C(NC(=O)c2ccco2)c2ccccc21)c1ccccc1 (centres undefined),3.68
25,Cn1ccc(=S)c2ccccc21,3.38

row,Compound,z-score
1,CCOC(=O)/C(=C/C=C1\Sc2cc(OCC)c(OCC)cc2N1CC)C(C)=O,16.2
2,COc1ccc(OC)c(/C(O)=C/C(=O)C(=O)Nc2cc(C)cc(C)c2)c1,-5.01 (active)
3,O=C1C=C(Nc2ccc(O)cc2)CC(c2ccco2)C1 (centres undefined),6.78
4,CCOc1cc(/C=N/Nc2nc3ccccc3[nH]2)cc(Br)c1OCC(=O)N(C)C,-3.72 (active)
5,COc1cccc(/C=N/NC(=O)c2oc3nc(-c4ccccc4)cc(-c4ccco4)c3c2N)c1,3.3
6,Cc1cc(S(=O)(=O)NC2CCCCC2)c(C)s1,3.49
7,CCC(=O)Oc1ccc(C(=O)Nc2c[nH]c(=O)[nH]c2=O)cc1,-5 (active)
8,O=c1[nH]c(/C=C/c2ccccc2OC(F)F)nc2c1cnn2-c1ccccc1,3.2
9,COC1OC(CO)C(O)C(O)C1O (centres undefined),-0.58
10,O=Cc1sc(Nc2ccccc2)nc1Cl,3.66
11,COc1ccc(C(=S)N2CCCC2)cc1,0.82
12,CCO[C@@H]1OC(C(=O)Nc2ccccc2)=C[C@H](c2ccc(C(F)(F)F)cc2)[C@H]1CCCO,-3.04 (active)
13,Cc1cccn2c(=O)c(/C=C3\SC(=S)NC3=O)c(NCCCN3CCOCC3)nc12,5.45
14,COCCCNC(=O)c1c(N)n(/N=C/c2cccnc2)c2nc3ccccc3nc12,-3.07 (active)
15,CCCCCCc1cc2cc(-c3nnc(-c4ccccc4OC)o3)c(=O)oc2cc1O,8.91
16,c1ccc(CNc2cnccn2)cc1,1.28
17,CCCNc1c(F)c(F)c2c(C)c3ccccc3nc2c1F,5.94
18,O=c1[nH]c2ccccc2c(O)c1O,-0.06
19,Nc1nonc1C(=O)NCCNCc1ccccc1OCc1ccccc1F,-3.51 (active)
20,Cc1cc(-c2ccccc2)cc(-c2ccccc2)[n+]1C,-5.05 (active)
21,CCCN1C(=O)/C(=C/C=C2\N(CC)c3ccccc3C2(C)C)SC1=S,12.5
22,O=c1[nH]c(CN2CCN(Cc3ccc4c(c3)OCO4)CC2)nc2sc3c(c12)CCC3,3.55
23,CCCCCCc1cc2cc(-c3nnc(-c4cc(OC)c(OC)c(OC)c4)o3)c(=O)oc2cc1O,9.96
24,CCc1ccc(C(O)(c2ccccc2OC)C(CN2CCOCC2)c2ccccc2)cc1 (centres undefined),-3.08 (active)
25,CN(C)c1ccc(/C=C(/C#N)C(=O)NCc2ccccc2)o1,16.1

row,Compound,z-score
1,COc1ccc(-c2csc(N(CCCN(C)C)C(=O)c3cccs3)n2)cc1,-4.21 (active)
2,Cc1nnc(SCC2=C(C(=O)O)N3C(=O)C(NC(=O)Cn4nc(C)c(Cl)c4C)C3SC2)s1 (centres undefined),1.08
3,CN1CC=C2C(C#N)=C(N)C(C#N)(C#N)[C@H](c3cccs3)[C@H]2C1,10.3
4,Cc1c(C(=O)NCc2cccnc2)oc2ccc(S(=O)(=O)N3CCCCCC3)cc12,-5.16 (active)
5,O=[N+]([O-])c1ccc(N/N=C/c2c[nH]c3ccccc23)cc1,3.11
6,CC(=O)OCCCN1C(=O)c2ccc(Br)cc2C1=O,1.19
7,CN(c1cccc(Cl)c1)S(=O)(=O)c1cccc(C(=O)NC2=NCCS2)c1,3.48
8,Cc1nc2ccccn2c1-c1csc(NCc2ccco2)n1,-9.7 (active)
9,CCOC(=O)c1sc(=S)n(-c2ccccc2)c1N(C(C)=O)C(C)=O,1.57
10,Cc1noc(C)c1COC(=O)c1ccc(S(=O)(=O)NCc2ccco2)cc1,-4.22 (active)
11,CN(C)/C=N/c1sc2c(c1C#N)CCC2,-0.51
12,O=[N+]([O-])c1ccc(N/N=C/c2cn(Cc3ccc(F)cc3)c3ccccc23)nc1,4.69
13,Nc1c(C(=O)NCCc2ccccc2)sc2nc(N3CCOCC3)c3c(c12)CCCC3,-3.11 (active)
14,O=C(/C=C/c1cccs1)N1CCOCC1,-5.7 (active)
15,O=C(NC1CC1)C1CCCN1C(=O)NC1CCCCC1 (centres undefined),2.65
16,CSc1ccccc1C(=O)NC1CCCC1,-5.87 (active)
17,CCOC(=O)CNC(=O)c1cn(C)c(=O)c2cc(OC)c(OC)cc12,3.18
18,COc1cc(-c2cc(=O)c3ccccc3o2)ccc1O,-1.08
19,COc1cccc(N2CCN(c3ncnc4c3[nH]c3ccc(F)cc34)CC2C)c1 (centres undefined),-3.69 (active)
20,COc1ccc(Nc2ncnc3c2cnn3Cc2ccccc2)cc1OC,-4.71 (active)
21,CC(C)(C)c1nc2ccccc2c2nnc(SCC(=O)NCc3ccco3)n12,1.35
22,COc1cc(C)c(CNc2ccc(OC)c(OC)c2)cc1C,-4.27 (active)
23,Cc1ccc(C(OCC(O)CNC(C)c2ccccc2)c2ccccc2)cc1 (centres undefined),-3.13 (active)
24,O=c1c2cccc3c(N4CCOCC4)ccc(c32)c2nc3ccccc3n12,9.75
